# From PubChem BioAssay (NCATS)
# Results filed as inconclusive are left out. Entries that show only a call come without a potency. The source made the active and inactive calls. Unless noted, calls follow the shape of the full dose curve.
# Experiments:
# [1] = qHTS for Inhibitors of the Functional Ribonucleoprotein Complex (vRNP) of Lassa (LASV) Arenavirus: Viability assay - alamar blue signal for LASV Primary Screen (AID 1347083; calls by dose curve; tested in HEK293 reporter line; also: nearly all actives have a fitted effect of over 80% in size; also: potency is read from the fitted curve at half-maximal effect); conditions: cell viability, alamar blue fluorescence (LASV minigenome counter-screen); series mostly up to 57.5 µM
# [2] = qHTS for Inhibitors of the Functional Ribonucleoprotein Complex (vRNP) of Lassa (LASV) Arenavirus: LASV Primary Screen - GLuc reporter signal (AID 1347082; calls by dose curve; tested in HEK293 reporter line; also: nearly all actives have a fitted effect of over 60% in size); conditions: LASV minigenome vRNP, Gaussia luciferase reporter; series mostly up to 57.5 µM
# [3] = qHTS for Inhibitors of the Functional Ribonucleoprotein Complex (vRNP) of Lymphocytic Choriomeningitis Arenaviruses (LCMV): Viability assay - alamar blue signal for LCMV Primary Screen (AID 1347085; calls by dose curve; tested in HEK293 reporter line; also: nearly all actives have a fitted effect of over 80% in size; also: potency is read from the fitted curve at half-maximal effect); conditions: alamar blue viability counter-screen, LCMV vRNP screen cells; series mostly up to 57.5 µM
# [4] = biological target: Nucleoprotein (Lymphocytic choriomeningitis virus (strain Armstrong)) (UniProt P09992); assay: qHTS for Inhibitors of the Functional Ribonucleoprotein Complex (vRNP) of Lymphocytic Choriomeningitis Arenaviruses (LCMV): LCMV Primary Screen - GLuc reporter signal (AID 1347086); conditions: LCMV minigenome vRNP cell assay, Gaussia luciferase reporter; series mostly up to 57.5 µM; also: nearly all actives have a fitted effect of over 70% in size; also: potency is read from the fitted curve at half-maximal effect
# Chain of Nucleoprotein (Lymphocytic choriomeningitis virus (strain Armstrong)) (P09992 whole entry, looked up): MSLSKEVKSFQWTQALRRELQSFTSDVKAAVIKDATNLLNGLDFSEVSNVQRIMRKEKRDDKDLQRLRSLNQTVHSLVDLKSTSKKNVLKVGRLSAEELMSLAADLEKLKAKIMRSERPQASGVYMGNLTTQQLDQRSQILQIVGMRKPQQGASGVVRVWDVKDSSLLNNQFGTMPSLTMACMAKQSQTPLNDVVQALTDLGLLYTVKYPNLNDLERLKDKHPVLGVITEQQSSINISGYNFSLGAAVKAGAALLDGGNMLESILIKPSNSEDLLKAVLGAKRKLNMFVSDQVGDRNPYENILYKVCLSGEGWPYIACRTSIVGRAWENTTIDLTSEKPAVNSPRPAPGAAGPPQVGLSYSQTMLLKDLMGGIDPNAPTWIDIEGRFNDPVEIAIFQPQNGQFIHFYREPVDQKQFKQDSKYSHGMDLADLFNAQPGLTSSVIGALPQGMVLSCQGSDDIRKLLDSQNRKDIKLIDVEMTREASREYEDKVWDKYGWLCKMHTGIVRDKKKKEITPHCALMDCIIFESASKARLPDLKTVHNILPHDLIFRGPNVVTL
Structure (SMILES),Potency [1],Potency [2],Potency [3],Potency [4]
Nc1nc(=S)c2[nH]cnc2[nH]1,17.2 µM (active),,,
C#C[C@]1(O)CC[C@H]2[C@@H]3CCC4=Cc5oncc5C[C@]4(C)[C@H]3CC[C@@]21C,,inactive,inactive,inactive
Nc1ccn([C@@H]2O[C@H](CO)[C@@H](O)C2(F)F)c(=O)n1,,inactive,,inactive
CCCC(CCC)C(=O)O,,inactive,,inactive
CCC(=O)C(CC(C)N(C)C)(c1ccccc1)c1ccccc1 (configuration not stated),,inactive,inactive,inactive
Cc1ccc(S(=O)(=O)NC(=O)NN2CC3CCCC3C2)cc1 (configuration not stated),,,inactive,inactive
CNS(=O)(=O)CCc1ccc2[nH]cc(C3CCN(C)CC3)c2c1,,inactive,,inactive
CC(C)c1nc(CN(C)C(=O)N[C@H](C(=O)N[C@@H](Cc2ccccc2)C[C@H](O)[C@H](Cc2ccccc2)NC(=O)OCc2cncs2)C(C)C)cs1,,inactive,inactive,inactive
N=C(N)c1ccc(OCCCCCOc2ccc(C(=N)N)cc2)cc1,38.5 µM (active),,,
CC12CC3CC(C)(C1)CC(N)(C3)C2,,inactive,inactive,inactive
CN(Cc1cnc2nc(N)nc(N)c2n1)c1ccc(C(=O)N[C@@H](CCC(=O)O)C(=O)O)cc1,,inactive,inactive,inactive
CC1=C(/C=C/C(C)=C/C=C/C(C)=C/C(=O)Nc2ccc(O)cc2)C(C)(C)CCC1,,,,8.91 µM (active)
NC1[C@H]2CN(c3nc4c(cc3F)c(=O)c(C(=O)O)cn4-c3ccc(F)cc3F)C[C@@H]12 (some centres not stated),,inactive,,inactive
COc1cc(Nc2c(C#N)cnc3cc(OCCCN4CCN(C)CC4)c(OC)cc23)c(Cl)cc1Cl,1.09 µM (active),,,inactive
Cc1cc2c(C(C)C)c(O)c(O)c(C=O)c2c(O)c1-c1c(C)cc2c(C(C)C)c(O)c(O)c(C=O)c2c1O,30.6 µM (active),,inactive,
Nc1nc(N)c2nc(-c3ccccc3)c(N)nc2n1,,inactive,,inactive
CC1(C)O[C@@H]2[C@@H](CO[C@@]3(COS(N)(=O)=O)OC(C)(C)O[C@@H]23)O1,,inactive,inactive,inactive

Structure (SMILES),Potency [1],Potency [2],Potency [3],Potency [4]
CS(=O)c1ccc(-c2nc(-c3ccc(F)cc3)c(-c3ccncc3)[nH]2)cc1 (configuration not stated),,inactive,inactive,inactive
COC(=O)C1=C(C)NC(C)=C(C(=O)OCC(C)C)C1c1ccccc1[N+](=O)[O-] (configuration not stated),,inactive,inactive,inactive
CCc1c2c(nc3ccc(OC(=O)N4CCC(N5CCCCC5)CC4)cc13)-c1cc3c(c(=O)n1C2)COC(=O)[C@]3(O)CC,4.32 µM (active),,,27.3 µM (active)
CC(C)n1c(C=C[C@H](O)C[C@H](O)CC(=O)O)c(-c2ccc(F)cc2)c2ccccc21,2.43 µM (active),,7.69 µM (active),21.7 µM (active)
O=C(c1ccccc1)c1ccc2n1CCC2C(=O)O (configuration not stated),,inactive,inactive,inactive
CC(=O)N(O)CCCCCNC(=O)CCC(=O)N(O)CCCCCNC(=O)CCC(=O)N(O)CCCCCN,,inactive,inactive,inactive
COc1cc(NCc2ccc3nc(N)nc(N)c3c2C)cc(OC)c1OC,,inactive,,inactive
Cc1ccc(-n2nc(C(C)(C)C)cc2NC(=O)Nc2ccc(OCCN3CCOCC3)c3ccccc23)cc1,,inactive,,inactive
CCC1=C[C@@H]2CN(C1)Cc1c([nH]c3ccccc13)[C@@](C(=O)OC)(c1cc3c(cc1OC)N(C)[C@H]1[C@@](O)(C(=O)OC)[C@H](OC(C)=O)[C@]4(CC)C=CCN5CC[C@]31[C@@H]54)C2,inactive,,inactive,inactive
Cc1nc(Nc2ncc(C(=O)Nc3c(C)cccc3Cl)s2)cc(N2CCN(CCO)CC2)n1,,,inactive,inactive
Nc1nc2c(ncn2COC(CO)CO)c(=O)[nH]1,,inactive,,inactive
CO[C@@]12[C@H](COC(N)=O)C3=C(C(=O)C(C)=C(N)C3=O)N1C[C@@H]1N[C@@H]12,,inactive,,inactive
CS(=O)(=O)CCNCc1ccc(-c2ccc3ncnc(Nc4ccc(OCc5cccc(F)c5)c(Cl)c4)c3c2)o1,0.432 µM (active),,0.137 µM (active),0.769 µM (active)
O=C1c2cccc3c2[C@H](CCC3)CN1[C@@H]1CN2CCC1CC2,,inactive,inactive,inactive
CCc1nn(CCCN2CCN(c3cccc(Cl)c3)CC2)c(=O)n1CCOc1ccccc1,,,inactive,
O=C(C1CCCCC1)N1CC(=O)N2CCc3ccccc3C2C1 (configuration not stated),,inactive,inactive,inactive
